Assay results as given in PubChem BioAssay.
Calls of active or inactive are those of the source.

Assay: growth modulation of vineyard yeast isolate – strain RM11-1a, OD600, basal, 24 h, primary screen (AID 1177);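 further: cultures grown under basal conditions with no added stressor; test concentration not given here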
Details: S. cerevisiae RM11-1a growth, OD600, 24 h; higher = more signal, called active from +8 up or from −8 down

SMILES	z-score
Cc1ccccc1C(O)C1C=CC2C(=O)N(C)C(=O)C2N1N1CCCCC1 (configuration not stated)	-0.252 (inactive)
Cc1cc(C)c(C(O)C2C=CC3C(=O)N(C)C(=O)C3N2Nc2ccccc2)c(C)c1 (configuration not stated)	-0.362 (inactive)
COc1ccc(C#Cc2ccc3c(c2)[C@]2(C(=O)N3)[C@H](C(=O)NC[C@H](O)c3ccccc3)[C@H]3C(=O)O[C@H](c4ccccc4)[C@H](c4ccccc4)N3[C@@H]2c2ccc(OCCO)cc2)cc1	2.97 (inactive)
C=C(C(=O)CC[C@H](OC(C)=O)c1ccc(OCCO)cc1)C(C)C	-21.4 (active)
CN(C)C(=O)[C@@]1(CCC(=O)OC(C)(C)C)N=C(c2ccc(OCCCO)cc2)O[C@H]1c1ccccc1	-0.346 (inactive)
[N-]=[N+]=NCc1ccccc1C[C@]1(C(=O)O)N=C(c2ccc(OCCCO)cc2)O[C@H]1c1ccccc1CN=[N+]=[N-]	-1.05 (inactive)
COc1cc(CO)ccc1OC(C)=O	-1.18 (inactive)
CC(C)=CCCC(C)=CC(O)C1C=CC2C(=O)N(c3ccccc3)C(=O)C2N1Nc1ccccc1 (configuration not stated)	0.42 (inactive)
CC(C)c1ccc(NN2C(C(O)c3ccc(N(C)C)cc3)C=CC3C(=O)N(c4ccccc4)C(=O)C32)cc1 (configuration not stated)	0.25 (inactive)
COCCOC(=O)N1C(=O)[C@@]2(c3cc(C#CCC(C(=O)OC)C(=O)OC)ccc31)[C@H](C(=O)N1CCCCCCC1)[C@H]1C(=O)O[C@H](c3ccccc3)[C@H](c3ccccc3)N1[C@@H]2c1ccc(OCCO)cc1	2.41 (inactive)
O=C1OCCC=C[C@H]2OC34C=CCN(Cc5ccccc5)C(=O)[C@H]3N(CCCCCCO)C(=O)[C@@H]4C12 (some centres not stated)	0.589 (inactive)
Cc1ccc(S[C@]2(C(=O)NCCN3CCOCC3)CC(=O)N(Cc3cc(C(F)(F)F)cc(C(F)(F)F)c3)[C@@H]2c2ccc(CO)cc2I)cc1	-2.09 (inactive)
CCCCCN1CC=CC23O[C@@H]4/C=C\CCC(C)OC(=O)C4[C@H]2C(=O)N(CCCCCO)[C@@H]3C1=O (some centres not stated)	-1.01 (inactive)
O=C1C2C=CC(C(O)c3cccs3)N(Nc3ccccc3F)C2C(=O)N1c1ccccc1 (configuration not stated)	-0.24 (inactive)
NCCCCCCNC(=O)[C@H]1C[C@H]2C(=O)NCC(=O)N2[C@H]1c1cccc(OCCO)c1	-0.689 (inactive)
COC(=O)C(CC#Cc1ccc2c(c1)[C@]1(C(=O)N2)[C@H](c2ccc(OCCO)cc2)N2[C@H](c3ccccc3)[C@H](c3ccccc3)OC(=O)[C@H]2[C@@H]1C(=O)NC[C@H](O)c1ccccc1)C(=O)OC	3.39 (inactive)
CCCN1C(=O)[C@@]2(CCC(=O)OC(C)(C)C)N=C(c3ccc(OCCCO)cc3)O[C@H]2c2ccccc21	0.992 (inactive)
